Measurements taken from PubChem BioAssay (EPA / NIEHS).
Calls of active or inactive are those of the source. How the source made its calls: active means hit-call score of the fitted dose curve at least 0.9, where 1 is the maximum; inactive means score below 0.9.

Experiments:
[1] = BSK_hDFCGF_SRB: Viability Assessment in the BioMAP Diversity Plus: hDFCGF Assay (AID 2283061); details: primary human foreskin fibroblasts;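 further: cells exposed to compound for 24 h before the read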
Method in brief: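 Viability was read as total protein: after 10% TCA fixation, wells were stained with 0.1% sulforhodamine B and read at 560 nm. Primary human foreskin fibroblasts were dosed for 24 h, with bidirectional fitting versus DMSO.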

[2] = read-out: TIMP metallopeptidase inhibitor 1 (TIMP1), TIMP1 (gene 7076); assay: BSK_hDFCGF_TIMP1: BioMAP Diversity Plus: hDFCGF Assay for TIMP metallopeptidase inhibitor 1 (TIMP1) Biomarker Activity (AID 2283062); details: primary human foreskin fibroblasts; actives raise or lower the signal
Method in brief: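 TIMP-1 measured by ELISA 24 h after chemical dosing of primary human skin fibroblasts, with gain or loss fitted relative to DMSO. Parallel SRB staining (560 nm) monitored overt cytotoxicity.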

[3] = read-out: Monokine induced gamma interferon (MIG), CXCL9 (gene 4283); assay: BSK_hDFCGF_MIG: BioMAP Diversity Plus: hDFCGF Assay for Monokine induced gamma interferon (MIG) Biomarker Activity (AID 2283063); details: primary human foreskin fibroblasts; actives raise or lower the signal
Method in brief: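 Human primary foreskin fibroblasts in the hDFCGF system, exposed to test chemical for 24 h; MIG measured by ELISA. Bidirectional curve fitting against DMSO negative control as activity baseline.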

[4] = read-out: Matrix Metallopeptidase 1 (MMP1), MMP1 (gene 4312); assay: BSK_hDFCGF_MMP1: BioMAP Diversity Plus: hDFCGF Assay for Matrix Metallopeptidase 1 (MMP1) Biomarker Activity (AID 2283064); details: primary human foreskin fibroblasts; actives raise or lower the signal
Method in brief: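 ELISA read-out of MMP1 from human foreskin fibroblasts (primary skin cells), 24 h post-dose. Gain or loss of signal was fitted bidirectionally versus DMSO negative control; cytotoxicity was checked by SRB in parallel cultures.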

[5] = read-out: Plasminogen activator inhibitor-1 (PAI1), SERPINE1 (gene 5054); assay: BSK_hDFCGF_PAI1: BioMAP Diversity Plus: hDFCGF Assay for Plasminogen activator inhibitor-1 (PAI1) Biomarker Activity (AID 2283066); details: primary human foreskin fibroblasts; actives raise or lower the signal
Method in brief: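 Human skin fibroblast cultures receive chemical for 24 h before PAI-1 is measured by ELISA; signal changes are fitted bidirectionally against DMSO-treated wells.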

[6] = read-out: Intercellular Adhesion Molecule 1 (ICAM1), ICAM1 (gene 3383); assay: BSK_KF3CT_ICAM1: BioMAP Diversity Plus: KF3CT Assay for Intercellular Adhesion Molecule 1 (ICAM1) Biomarker Activity (AID 2283067); details: primary human keratinocytes with fibroblasts; actives raise or lower the signal
Method in brief: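 Cell-surface ICAM-1 was measured by ELISA 24 h after dosing primary human skin keratinocytes co-cultured with fibroblasts. Parallel SRB staining tracked overt cytotoxicity. Gain or loss of signal was fitted relative to DMSO.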

[7] = read-out: Interferon-gamma inducible Protein 10 (IP10), CXCL10 (gene 3627); assay: BSK_KF3CT_IP10: BioMAP Diversity Plus: KF3CT Assay for Interferon-gamma inducible Protein 10 (IP10) Biomarker Activity (AID 2283068); details: primary human keratinocytes with fibroblasts; actives raise or lower the signal
Method in brief: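 KF3CT co-culture (keratinocytes + foreskin fibroblasts), 24 h compound, IP-10 by ELISA; bidirectional fit vs DMSO baseline.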

[8] = BSK_KF3CT_SRB: Viability Assessment in the BioMAP Diversity Plus: KF3CT Assay (AID 2283069); details: primary human keratinocytes with fibroblasts;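 further: total protein by sulforhodamine B staining as a cytotoxicity measure; read 24 h after compound addition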
Method in brief: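 SRB read-out at 560 nm (0.1% stain, TCA-fixed cells) gauges overt cytotoxicity in a human skin keratinocyte–fibroblast co-culture 24 h post-dosing. Signal change was fitted bidirectionally relative to DMSO control.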

[9] = read-out: Interleukin-1 alpha (IL1a), IL1A (gene 3552); assay: BSK_KF3CT_IL1a: BioMAP Diversity Plus: KF3CT Assay for Interleukin-1 alpha (IL1a) Biomarker Activity (AID 2283070); details: primary human keratinocytes with fibroblasts; actives raise or lower the signal
Method in brief: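 Primary skin co-culture (keratinocytes, foreskin fibroblasts), 24 h exposure; ELISA for IL-1a; bidirectional curve fit vs DMSO.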

[10] = read-out: TIMP metallopeptidase inhibitor 2 (TIMP2), TIMP2 (gene 7077); assay: BSK_KF3CT_TIMP2: BioMAP Diversity Plus: KF3CT Assay for TIMP metallopeptidase inhibitor 2 (TIMP2) Biomarker Activity (AID 2283071); details: primary human keratinocytes with fibroblasts; actives raise or lower the signal
Method in brief: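 Measurements come from ELISA detection of TIMP-2 at 24 hours in a dosed human keratinocyte and foreskin fibroblast co-culture. DMSO serves as negative control and baseline.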

[11] = read-out: Transforming growth factor beta 1 (TGFb1), TGFB1 (gene 7040); assay: BSK_KF3CT_TGFb1: BioMAP Diversity Plus: KF3CT Assay for Transforming growth factor beta 1 (TGFb1) Biomarker Activity (AID 2283072); details: primary human keratinocytes with fibroblasts; actives raise or lower the signal
Method in brief: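 TGF-b1 ELISA on a 24 h dosed co-culture of human keratinocytes and foreskin fibroblasts; cytotoxicity tracked in parallel cultures by SRB staining.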

[12] = read-out: C-C motif chemokine 2 (Homo sapiens) (UniProt P13500); assay: BSK_KF3CT_MCP1: BioMAP Diversity Plus: KF3CT Assay for Monocyte Chemoattractant Protein 1 (MCP1/CCL2) Biomarker Activity (AID 2283073); details: primary human keratinocytes with fibroblasts; actives raise or lower the signal
Method in brief: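 ELISA read-out of MCP-1, 24 h post-dose, in primary human skin keratinocytes co-cultured with fibroblasts. Parallel SRB staining monitors cytotoxicity; changes fitted both directions relative to DMSO.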

[13] = read-out: Matrix Metallopeptidase 9 (MMP9), MMP9 (gene 4318); assay: BSK_KF3CT_MMP9: BioMAP Diversity Plus: KF3CT Assay for Matrix Metallopeptidase 9 (MMP9) Biomarker Activity (AID 2283074); details: primary human keratinocytes with fibroblasts; actives raise or lower the signal;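 on AC50: MMP9 protein level quantified by ELISA in the co-culture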
Method in brief: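 ELISA read-out of MMP-9 at 24 h post-dosing in a co-culture of human skin keratinocytes and foreskin fibroblasts. Gain or loss of signal was fitted in both directions against DMSO.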

[14] = read-out: urokinase plasminogen activator (uPA), PLAU (gene 5328); assay: BSK_KF3CT_uPA: BioMAP Diversity Plus: KF3CT Assay for urokinase plasminogen activator (uPA) Biomarker Activity (AID 2283075); details: primary human keratinocytes with fibroblasts; actives raise or lower the signal
Method in brief: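 Skin co-culture (keratinocytes + foreskin fibroblasts), human primary; 24 h post-dose; uPA by ELISA; gain/loss fit vs DMSO baseline.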

[15] = read-out: CD40, CD40 (gene 958); assay: BSK_LPS_CD40: BioMAP Diversity Plus: LPS Assay for CD40 Biomarker Activity (AID 2283076); details: primary human HUVEC with PBMC; actives raise or lower the signal
Method in brief: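 In the LPS system of human endothelial cells with peripheral blood mononuclear cells, CD40 levels were read by ELISA 24 h post-treatment. Signal changes in either direction were fitted against the DMSO baseline, with parallel SRB protein staining.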

[16] = read-out: E-selectin (Homo sapiens) (UniProt P16581); assay: BSK_LPS_Eselectin: BioMAP Diversity Plus: LPS Assay for Eselectin Biomarker Activity (AID 2283077); details: primary human HUVEC with PBMC; actives raise or lower the signal
Method in brief: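 E-selectin ELISA on LPS-stimulated endothelial cell/PBMC co-cultures, read 24 h post-treatment; gains and losses fitted against DMSO. Parallel SRB staining (0.1% SRB after 10% TCA fixation, 560 nm) flags overt cytotoxicity.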

[17] = read-out: Interleukin-8 (IL8), CXCL8 (gene 3576); assay: BSK_LPS_IL8: BioMAP Diversity Plus: LPS Assay for Interleukin-8 (IL8) Biomarker Activity (AID 2283078); details: primary human HUVEC with PBMC; actives raise or lower the signal
Method in brief: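 ELISA read-out of IL-8 after 24 h chemical treatment of LPS-activated endothelial/PBMC human primary co-cultures. Changes either up or down relative to DMSO; overt cytotoxicity checked by sulforhodamine B staining in parallel wells.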

[18] = BSK_LPS_SRB: Viability Assessment in the BioMAP Diversity Plus: LPS Assay (AID 2283079); details: primary human HUVEC with PBMC;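 further: total protein by sulforhodamine B absorbance as a cytotoxicity measure; measured one day after compound addition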
Method in brief: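 SRB viability endpoint: cells fixed with 10% TCA, stained with 0.1% SRB, read at 560 nm, 24 h post-dose. HUVEC/PBMC co-culture; signal change in either direction scored relative to DMSO.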

[19] = read-out: Interleukin-1 alpha (IL1a), IL1A (gene 3552); assay: BSK_LPS_IL1a: BioMAP Diversity Plus: LPS Assay for Interleukin-1 alpha (IL1a) Biomarker Activity (AID 2283080); details: primary human HUVEC with PBMC; actives raise or lower the signal
Method in brief: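 Readout is IL-1a level by ELISA, 24 h post-dose, fitted as gain or loss relative to DMSO. System: LPS-activated human primary co-culture of vascular endothelium and peripheral blood mononuclear cells, with parallel SRB total-protein cytotoxicity.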

Measured: AC50

E-selectin (Homo sapiens), sequence (P16581 whole entry, looked up): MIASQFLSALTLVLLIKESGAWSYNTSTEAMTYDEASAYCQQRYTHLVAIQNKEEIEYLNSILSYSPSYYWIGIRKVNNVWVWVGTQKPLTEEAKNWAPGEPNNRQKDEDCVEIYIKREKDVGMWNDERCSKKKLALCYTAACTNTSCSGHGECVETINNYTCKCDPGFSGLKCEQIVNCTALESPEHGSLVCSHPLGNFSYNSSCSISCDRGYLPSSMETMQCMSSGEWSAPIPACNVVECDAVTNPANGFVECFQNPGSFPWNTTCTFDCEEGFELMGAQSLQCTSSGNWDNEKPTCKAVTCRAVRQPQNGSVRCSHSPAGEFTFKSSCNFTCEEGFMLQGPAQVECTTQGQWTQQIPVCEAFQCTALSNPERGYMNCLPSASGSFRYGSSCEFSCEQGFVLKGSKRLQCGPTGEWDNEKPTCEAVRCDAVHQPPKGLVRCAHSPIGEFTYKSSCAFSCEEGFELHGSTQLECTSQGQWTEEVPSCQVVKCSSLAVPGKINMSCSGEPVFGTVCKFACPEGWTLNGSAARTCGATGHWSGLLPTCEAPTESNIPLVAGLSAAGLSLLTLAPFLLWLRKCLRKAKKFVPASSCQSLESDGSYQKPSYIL

CC(C)=CC1C(C(=O)OCc2coc(Cc3ccccc3)c2)C1(C)C (stereo not drawn)
active: [16] 12.1 µM
inactive: all other assays above

CNC(=O)N(C)c1nnc(C(C)(C)C)s1
inactive: all assays above

O=c1n(Cl)c(=O)n(Cl)c(=O)n1Cl
inactive: all assays above

CN/C(=N\[N+](=O)[O-])NCc1cnc(Cl)s1
inactive: all assays above

CC(C)N1C(=O)N(c2ccccc2)CSC1=NC(C)(C)C
active: [1] 32.7 µM | [3] 31.6 µM | [7] 33.2 µM | [8] 30.8 µM | [9] 26.3 µM | [13] 31.6 µM | [15] 28.2 µM | [16] 30.6 µM | [17] 17.1 µM | [18] 34 µM | [19] 30.6 µM
inactive: [2] | [4] | [5] | [6] | [10] | [11] | [12] | [14]

OC(c1ccc(Cl)cc1)(c1ccc(Cl)cc1)C(Cl)(Cl)Cl
active: [1] 10.5 µM | [2] 11.4 µM | [3] 10.1 µM | [4] 11 µM | [5] 11 µM | [6] 11.6 µM | [7] 9.49 µM | [8] 6.45 µM | [9] 8.05 µM | [10] 9.48 µM | [11] 9.69 µM | [12] 11 µM | [13] 7.26 µM | [14] 7.28 µM | [15] 30.5 µM | [16] 30.9 µM | [17] 30.6 µM | [19] 27.4 µM
